An excerpt weighted towards active compounds, which were near 3.1% of everything screened.
HIF-2a block: HIF-2a reporter inhibitors, primary screen, luminescence, 786-0 RCC cells; 786-0 RCC cells HIF-2a reporter, luciferase luminescence, overnight; inhibition, % at 18.8 µM; actives 0.72% (n = 360,000); AID 624352, 2012;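 active = inhibition of the luminescence signal of 40% or more relative to plate controls, in a single-dose primary screen at 18.75 µM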
PPC-1+TRAIL kill: compounds killing PPC-1 cancer cells with TRAIL present, primary screen, TRAIL potentiator project, ATPLite luminescence, uHTS. cell killing (% activity), % at 4 µM or 5 µM. actives 0.41% (n = 220,000). PPC-1 cells + TRAIL, ATPLite viability luminescence. AID 1443, 2008;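 active = cell killing above 50% in the first pass at 4 µM, then a duplicate retest at 5 µM averaging 50% or more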;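 note: plate controls were cells with TRAIL plus DMSO for no effect and medium-only wells lacking cells for full effect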
CF NFkB block: inhibitors of PAF-induced NF-kB signaling, primary screen, cell-based, GFP fluorescence, uHTS; inhibition, % at 5 µM; KKLEB NF-kB-GFP reporter, GFP fluorescence overnight; actives 0.86% (n = 360,000); AID 588850, 2011;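 active = at least 50% inhibition at 5 µM, scaled per plate between neutral and stimulator controls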;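 note: PAF is a Pseudomonas aeruginosa culture filtrate used as stimulus; plate controls were PAF-stimulated DMSO wells for no effect and unstimulated DMSO wells for full effect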
C8 TRAIL sens: viability loss with TRAIL in NB7+C8 cells, primary screen, TRAIL sensitizer project, cell-based, ATPlite luminescence | inhibition (viability loss, TRAIL sensitization), % at 10 µM | actives 1% (n = 360,000);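 active = compounds causing at least 50% loss of cell viability in the single-dose screen, relative to plate controls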
Peg3 prom inh: Peg3 promoter-driven luciferase inhibitors, primary screen, cell-based, HeLa, luciferase luminescence | inhibition, % at 20 µM | HeLa PEG-Prom luciferase reporter, overnight | actives 1.7% (n = 360,000) | AID 588405, 2011;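 active = inhibition of at least 50% at 20 µM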
KKLEB cytotox: cytotoxicity in KKLEB CF airway cells, primary screen, cytotoxicity control for CF NF-kB inhibitor project, cell-based, uHTS, fluorescence assay plates; AID 602141, 2011; KKLEB CF airway cells viability, ATPlite luminescence, overnight; hits give low values; cells stimulated with P. aeruginosa culture filtrate; activity change (cytotoxicity), % at 5 µM; actives 0.36% (n = 360,000);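 active = corrected activity change at or below -50% at 5 µM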
Mdm2-MdmX confirm: retested Mdm2-MdmX interaction blockers, confirmation, cell-based, luminescence, single concentration, set 2; SaOS-2 split-luciferase Mdm2/MdmX complementation; actives 99% (n = 740); AID 504601, 2011; shares compounds with HIF-2a block; inhibition, % at 8 µM;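 active = mean inhibition of the luminescence signal across two replicates at or above 26 percent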
HIF-2a conf: HIF-2a reporter inhibitor retest, confirmation, luminescence, 786-0 RCC cells | shares compounds with HIF-2a block | HIF-2a luciferase reporter luminescence, overnight | inhibition, % at 18.8 µM | actives 56% (n = 1,800);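 active = mean inhibition across four replicates of at least 40 percent at the single tested concentration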
HIF-1a counter: HIF-1a luciferase reporter signal reduction – MiaPaCa-2 cells, single concentration, counter-screen for HIF-2a inhibitor project, confirmation; shares compounds with HIF-2a block; MiaPaCa-2 HIF-1a luciferase reporter, desferoxamine, overnight; inhibition, % at 18.8 µM; actives 72% (n = 1,800);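 active = mean inhibition of the reporter signal across four replicates at the single tested dose of 50% or more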
Numbers without * were called inactive; . = no result shown.

SMILES	HIF-2a block	PPC-1+TRAIL kill	CF NFkB block	C8 TRAIL sens	Peg3 prom inh	KKLEB cytotox	HIF-2a conf	HIF-1a counter	others
CCCC(=O)NC(c1ccccc1OC)c1ccc2cccnc2c1O (configuration not stated)	25	44	6	16	58*	0	.	.	Mdm2-MdmX confirm=87*
N#Cc1ccc(COC(=O)CC(NC(N)=O)c2ccc(Cl)cc2)cc1 (configuration not stated)	12	.	7	-3	-2	2	.	.
CCOC(=O)c1ccc([N+](=O)[O-])c(CS(=O)(=O)c2ccc(Cl)cc2)c1	11	.	9	9	17	-9	.	.
COC(=O)[C@@]1(C)[C@H]2C(=O)N(Cc3ccccc3)C(=O)[C@H]2[C@H]2CN=C(SCc3ccc(Cl)cc3)N21	11	.	14	-19	11	1	.	.	Mdm2-MdmX confirm=103*
O=C(N=C1SC2CS(=O)(=O)CC2N1c1ccccc1C(F)(F)F)C1CCCO1 (configuration not stated)	-5	.	-9	1	-8	0	.	.
O=c1cc(C(Cl)(Cl)Cl)oc2c1ccc1ccccc12	35	17	6	90*	106*	8	.	.	Mdm2-MdmX confirm=103*
CN(C)Cc1c(O)ccc2c1O/C(=C\C=C\c1ccccc1)C2=O	11	18	8	-10	21	14	.	.	Mdm2-MdmX confirm=11
O=C1C(=C(I)I)c2ccccc2-c2ccccc21	93*	.	82*	94*	104*	-100*	96*	103*
N#C/C(=C\c1ccc(Cl)c([N+](=O)[O-])c1)c1ccccn1	43*	43	-4	1	93*	-2	-19	95*
CC1(C)CC[C@]2(C(=O)O)CC[C@]3(C)C(=CC[C@@H]4[C@@]5(C)CC[C@H](O[C@@H]6O[C@H](C(=O)O)[C@@H](O)[C@H](O[C@@H]7OC[C@H](O)[C@H](O)[C@H]7O)[C@H]6O)C(C)(C)[C@@H]5CC[C@]43C)[C@@H]2C1	55*	.	88*	-2	59*	-95*	94*	52*
O=C(CCN1C(=O)c2ccccc2S1(=O)=O)N1CCN(c2cccc(Cl)c2)CC1	3	.	-6	-10	9	-10	.	.
COc1ccc(-c2noc(CCC(=O)N3CCN(c4ccccc4)CC3)n2)cc1	4	.	-16	-5	-3	9	.	.
O=[N+]([O-])c1ccc(S(=O)(=O)CC(CN2CCCCC2)N2CCCCC2)cc1 (configuration not stated)	27	-12	81*	9	108*	-43	.	.	Mdm2-MdmX confirm=103*
O=S(=O)(/C=C/C=C/S(=O)(=O)c1ccccc1)c1ccccc1	95*	.	92*	8	100*	-42	96*	105*
O=C1c2ccc(Cl)cc2S(=O)(=O)c2cccc(C(=O)N3CCC(Cc4ccccc4)CC3)c21	50*	.	17	93*	91*	-29	14	105*
O=S(=O)(C/C(=C/CO)S(=O)(=O)c1ccccc1)c1ccccc1	87*	7	99*	8	95*	-26	98*	105*	Mdm2-MdmX confirm=102*
COc1ccccc1-c1nnc(Sc2nc([N+](=O)[O-])nn2C)o1	0	-21	48	-22	66*	-35	.	.	Mdm2-MdmX confirm=97*
Cc1ccc(C)c(OCc2ccc(C(=O)NN)o2)c1	40*	9	-18	-1	-2	0	29	-4
CCOC(=O)c1ccc(Nc2ncnc3c2cnn3C)cc1	-64	16	6	6	-53	2	.	.
Cc1nn(-c2ccccc2)c(Cl)c1CN(C(=O)CCl)c1cccc2ccccc12	62*	-3	32	97*	95*	1	73*	106*	Mdm2-MdmX confirm=103*
CS(=O)(=O)N1CCN(c2ccc(NC(=O)c3ccc([N+](=O)[O-])o3)cc2)CC1	79*	49	84*	-3	104*	-65*	10	57*
CC(c1nc2ccccc2[nH]1)N(C(=O)Cc1csc2ccccc12)c1cccnc1 (configuration not stated)	21	.	-10	0	14	1	.	.
COc1cccc(CNS(=O)(=O)c2ccccc2Br)c1OC	-2	.	12	-1	-16	-3	.	.
COC(=O)[C@@]12C[C@@H](CC(=O)N3CCN(C(=O)C4CC4)CC3)C(=O)N(Cc3ccco3)C1=CCC(C)(C)C2	7	.	.	12	.	.	.	.
O=C(OCc1cccc(F)c1)c1cc2ccccc2cc1O	-12	.	-7	1	-12	7	.	.
SMILES	HIF-2a block	PPC-1+TRAIL kill	CF NFkB block	C8 TRAIL sens	Peg3 prom inh	KKLEB cytotox	HIF-2a conf	HIF-1a counter	others
Cc1oc(-c2cccc(Cl)c2)nc1CSCC(=O)O	43*	16	-8	-8	16	0	35	32
CC(C)n1c(/C=C/[C@H](O)C[C@H](O)CC(=O)O)c(-c2ccc(F)cc2)c2ccccc21	45*	.	31	14	39	-28	25	-25
COc1ccc(C(=O)/C=C/c2ccc(N3CCCCC3)c([N+](=O)[O-])c2)cc1	-9	25	6	8	6	0	.	.
CS(=O)(=O)c1ccc(Sc2nc3ccccc3[nH]2)c([N+](=O)[O-])c1	24	6	11	4	-4	5	.	.
CCOC(=O)CC1=CCc2c1ccc(OC)c2OC	-104	.	-4	-10	-89	-1	.	.
COc1ccccc1-c1cc(C(F)(F)F)nc(S(=O)(=O)CCCC(=O)NCc2ccc(F)cc2)n1	80*	4	95*	21	107*	-88*	71*	102*	Mdm2-MdmX confirm=103*
COCc1cc(C)nc(OCC(=O)N/N=C/c2ccco2)c1C#N	4	13	-12	-2	6	2	.	.
CC1CCc2nc(NC(=O)Cc3cccs3)sc2C1 (configuration not stated)	-290	-12	17	26	-352	-8	.	.
O=C(CCC1CCCCC1)NCCS(=O)(=O)N1CCN(c2ccccc2)CC1	6	.	-10	-1	10	3	.	.
CCOC(=O)/C(=C/c1c(C)n(C)c2ccc([N+](=O)[O-])cc12)C(C)=O	72*	-50	2	-2	49	-9	70*	59*
CCn1cc(C(=O)N[C@@H](C)C(=O)NCCCn2ccnc2)c(=O)c2cc3c(cc21)OCO3	-3	.	-10	-4	-15	16	.	.
OCCN1CCN(c2ncnc3c2c(-c2ccccc2)cn3-c2ccc(Br)cc2)CC1	17	23	14	7	35	-9	.	.
